TSHR antag – Antagonists of the Thyroid Stimulating Hormone Receptor: HTS campaign | Thyrotropin receptor (Homo sapiens), P16473 | TSHR-expressing cells, TSH-stimulated cAMP HTRF, 2 h; stronger effect = lower value | activity change, negative = inhibition, % at 11.5 µM | hit rate 0.2% among 330,000 | AID 504810, 2011;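 active means activity change below a set negative limit, meaning inhibition stronger than a set level, cut at about -70% in these data; inconclusive means activity change between two set negative limits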
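Inhibition of cAMP made by TSHR-expressing cells under TSH stimulation (4nM final, EC80; 2 h, 37 deg C) is quantified with a one-step lysis HTRF kit, anti-cAMP cryptate versus cAMP-d2.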
RORg inh – qHTS for inhibitors of ROR gamma transcriptional activity. Nuclear receptor ROR-gamma (Mus musculus), P51450. Drosophila S2 Gal4-RORgamma UAS-luciferase reporter, 20 h. Potency, µM (titrated, usually from 53.6 µM), for inactives: at the highest dose activity change, negative = inhibition, hits mostly inhibitors. hit rate 5.4% among 310,000; further: potency means the concentration at half of the fitted maximal effect; nearly all actives have a fitted effect of over 60% in size
Target sequence (P51450 whole entry, looked up, the tested form may be a part): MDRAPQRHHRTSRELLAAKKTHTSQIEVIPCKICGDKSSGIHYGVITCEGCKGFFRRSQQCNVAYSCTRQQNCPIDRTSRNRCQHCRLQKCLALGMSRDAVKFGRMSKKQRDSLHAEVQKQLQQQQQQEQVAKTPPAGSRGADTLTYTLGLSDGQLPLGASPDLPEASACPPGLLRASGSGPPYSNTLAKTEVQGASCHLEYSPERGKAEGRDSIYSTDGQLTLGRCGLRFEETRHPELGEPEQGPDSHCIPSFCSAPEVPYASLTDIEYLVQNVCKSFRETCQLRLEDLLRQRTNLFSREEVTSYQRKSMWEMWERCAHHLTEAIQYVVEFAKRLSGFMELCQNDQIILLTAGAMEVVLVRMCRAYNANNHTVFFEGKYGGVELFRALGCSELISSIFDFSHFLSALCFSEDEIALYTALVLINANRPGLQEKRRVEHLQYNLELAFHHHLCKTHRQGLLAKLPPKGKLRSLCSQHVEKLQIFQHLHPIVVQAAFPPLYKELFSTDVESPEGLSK
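Using a luciferase readout, inhibitors were identified by reduced reporter activity in Drosophila cells coexpressing a copper-inducible Gal4–ROR gamma fusion and UAS-driven Photinus luciferase, incubated 20 hr after 700 uM copper sulfate.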
ELG1 repair inh – qHTS screen for small molecules that inhibit ELG1-dependent DNA repair in human embryonic kidney (HEK293T) cells expressing luciferase-tagged ELG1. HEK293T ELG1-luciferase reporter, luminescence, 16 h; DNA damage induced by 5-fluorouridine. Potency, µM (top dose mostly 46.1 µM), for inactives: at the top dose activity change, negative = inhibition, actives largely listed as inhibitors. hit rate 2.3% among 330,000; further: potency means the concentration at half of the fitted maximal effect; nearly all actives have a fitted effect of over 55% in size
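Reporter activity after DNA damage by 5-fluorouridine is monitored. Compound-treated cells incubate 16 hr at 37 °C, then ONE-Glo is added for 30 min before luminescence reading.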
VP16 counter – VP16 counterscreen qHTS for inhibitors of ROR gamma transcriptional activity; Potency, µM (titrated, usually from 53.6 µM), inactives show at the top dose activity, negative = inhibition, most hits filed as inhibitors; AID 2546, 2010; Drosophila S2 Gal4-VP16 UAS-luciferase, luminescence, 20 h; hit rate 3.5% among 310,000;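 further: Gal4-VP16 expression switched on by copper sulfate through the metallothionein promoter; potency means the concentration at half of the fitted maximal effect; nearly all actives have a fitted effect of over 50% in size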
B2AR arrestin – qHTS assay of beta-arrestin-biased ligands of beta2-adrenergic receptor. Beta-2 adrenergic receptor (Homo sapiens), P07550. beta-arrestin recruitment to beta2AR, cell-based reporter. Potency, µM (highest dose often 46.1 µM), without a hit: at the top dose activation, usual class: activators. hit rate 0.02% among 330,000;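 further: potency means the concentration at half of the fitted maximal effect; 0% = DMSO controls and full agonism = EC100 isoproterenol or metaproterenol; nearly all actives have a fitted effect of over 65% in size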
An asterisk follows results filed as active; ? = inconclusive; · = no result shown; ! = a repeat was not active; [ ] = remark or other dose. Compounds with a hit are over-represented: about 7.5% of the library has one in this group of screens. Unless noted, the call rests on the fitted dose curve; in most records, active means well fitted curve in the direction sought with a large enough effect; inconclusive means small, poorly fitted or top-dose-only effect, or another doubt; inactive means no such curve, though single readings can be large; an effect the other way counts as inactive or inconclusive. Unless noted, on the % scale 0 is the no-effect control and ±100 the full control effect.

SMILES	TSHR antag	RORg inh	ELG1 repair inh	VP16 counter	B2AR arrestin
CCOCCCn1c(=S)[nH]c2cc(C(=O)N3CCN(C)CC3)ccc2c1=O	-2	2%	-6%	-2%	0%
CCCCCCCCCCOC(=O)NC1CCS(=O)(=O)C1 (stereo not given)	5	?	23µM*	?	0%
CN(C)Cc1nc2ccccc2c(=O)n1Cc1nc(-c2cccc([N+](=O)[O-])c2)cs1	0	-10%	-26%	6%	0%
Cc1cnc(CNc2ncnc3ccc(-c4ccccc4C)cc23)cn1	·	3%	·	-27%	·
CO[C@@H]1[C@@H](OC2OC(C)C(OC3CC(C)(O)C(OC(=O)CC(C)C)C(C)O3)C(N(C)C)C2O)[C@@H](CC=O)C[C@@H](C)C(=O)/C=C\C2O[C@H]2C[C@@H](C)OC(=O)C[C@H]1OC(C)=O (stereo not given in full)	·	23%	·	-3%	·
Cc1cccc(-n2c(-c3ccncc3)n[nH]c2=S)c1	-6	?	9%	-21%	-1%
COC(=O)NC/C=C\c1nc(CCCO)co1	·	7%[10 µM]	·	-10%[10 µM]	·
CCN(CC)c1ccc(/C=C(/C#N)c2nc3ccc(C)cc3[nH]2)c(OC(C)C)c1	29	-26%	?	-3%	0%
CCC(C)(C)c1ccc(OCCCC[n+]2cccc(C)c2C)c(C(C)(C)CC)c1	-6	?	2.6µM*	11µM*	-1%
O=C(/C=C(\O)c1ccccc1)c1ccccc1O	·	4.5µM*	·	4.5µM*	·
CCOC(=O)c1c(-c2ccc(C)o2)csc1NC(=S)NC(=O)c1ccc(F)cc1	-19	1.8µM*	-12%	3.2µM*	0%
Cc1ccccc1C(=O)NC(=S)NCCC1=CCCCC1	-13	4µM*	3%	16µM*	0%
Cn1c(=O)[nH]c(=O)c2c1nc(N1CCCC1)n2CCCSc1nc2ccccc2o1	7	3%	?	-4%	-1%
COc1ccc(C(=O)NC(=S)Nc2cc(C)ccn2)cc1[N+](=O)[O-]	3	?	?	1µM*	0%
CC1(C)Cc2c(sc(NC(=O)c3ccccc3Cl)c2C(=O)O)CO1	-22	?	-11%	-8%	0%
COc1ccc(OC)c(NC(=O)CSc2nncc3ccc(OC)c(OC)c23)c1	10	2%	21µM*	?	3%
O=C(COC(=O)c1cccc(Br)c1)NCCNC(=O)COC(=O)c1cccc(Br)c1	-1	2%	6.5µM*	2%	0%
Cc1ccccc1C1C(C#N)=C(N)N(N(C)C)C2=C1C(=O)CC(C)(C)C2 (stereo not given)	-12	5%	-20%	-14%	-1%
COc1ccc(C2/C=C\CN(CC3CCCCC3)C(Cc3ccccc3)C(=O)N2Cc2ccc(F)cc2)cc1 (stereo not given)	·	15%	·	4%	·
CN1CCN(Cc2cc(COCc3ccccc3)c3cccnc3c2O)CC1	-10	2µM*	?	1.3µM*	2.5µM*
CC1CCC/C(=C\Nc2ccc(O)cc2)C1=O (stereo not given)	-2	-3%	?	-3%	5%
Oc1ccc(C[C@@H]2CNC(=S)N2CCCCC2CCCCC2)cc1	-6	8.9µM*	-5%	?	0%
CC(NCc1ccc(OCc2ccc(Cl)cc2)cc1)C(O)c1ccccc1 (stereo not given)	15	35µM*	1%	?	0%
Cc1[nH]n(C(N)=S)c(=O)c1C(c1ccccc1)C(C#N)C#N (stereo not given)	4	10µM*	?	10µM*	0%
Cn1c(SCC(=O)N2CCN(c3ccccc3)CC2)nnc1-c1c[nH]c2ccccc12	-24	18%	10µM*	?	-1%
SMILES	TSHR antag	RORg inh	ELG1 repair inh	VP16 counter	B2AR arrestin
Cc1ccc(-n2ncc3c(NCc4cccnc4)ncnc32)c(C)c1	-12	?	9%	18µM*	-1%
CC(=O)c1ccccc1NC(=O)c1ccc(N2CCCC2=O)cc1	1	·	16%	·	0%
CC(=O)Nc1ccc(S(=O)(=O)Nc2c(NC3CCCCC3)c3ccccc3oc2=O)cc1	-89*	-22%	0%	-23%	-1%
O=C(Nc1ccccc1Cl)NC1(C(=O)NCc2cccnc2)CCCCC1	-9	-5%	11%	-10%	0%
COc1cc(/C=N/Nc2ccc(C(=O)O)cc2)ccc1O	-43	2.8µM*	?	2.2µM*	0%
CCOCCCn1c(=S)[nH]c2cc(C(=O)N3CCN(C4CCCCC4)CC3)ccc2c1=O	-3	0%	-1%	-14%	0%
CC(C)C[C@H](NC(=O)c1[nH]cnc1C(=O)N[C@@H](C)c1ccccc1)C(=O)OC(C)(C)C	2	0.63µM*	?	0.63µM*	0%
COc1cc(NC(=O)C2CC(c3ccccc3Cl)=NO2)cc(OC)c1OC (stereo not given)	-7	?	?	16µM*	-1%
O=C(O)CCC(=O)OC[C@@H](NC(=O)C(Cl)Cl)C(O)c1ccc([N+](=O)[O-])cc1 (stereo not given in full)	·	-8%	·	-10%	·
C=CCc1cccc(/C=N/NC(=O)C(C)Nc2ccc(C)cc2)c1O (stereo not given)	-5	0.56µM*	-8%	2.8µM*	0%
O=C(Nc1ccc(CN2CCOCC2)cc1)c1ccc(Cl)cc1Cl	-18	-13%	?	2%	-1%
COc1cc2nc3c(c([Si](C)(C)C(C)(C)C)c2cc1OC)Cn1c-3cccc1=O	·	17%	·	-2%	·
Cc1cc(C)cc(NC(=S)NCc2ccncc2)c1	6	?	12%	-8%	0%
O=C1CN(C(=O)c2ccc(Br)o2)C(c2ccc(F)cc2)c2cc(Cl)ccc2N1 (stereo not given)	17	?	?	4%	0%
CCn1c2ccccc2c2nnc(SCc3ccccc3)nc21	5	?	-3%	?	0%
COc1ccc(N(CC(=O)Nc2cccc(N(C)S(C)(=O)=O)c2)S(=O)(=O)c2ccc(F)cc2)cc1	3	14%	13µM*	-2%	0%
NNc1nc2c(F)cc(F)cc2s1	-15	?	?	18µM*	0%

Screens: PubChem BioAssay, National Center for Advancing Translational Sciences (NCATS)
